This is one part of a sample in which hits are shown more often than they occur. The true hit rate is not given. Values without a mark were called inactive. Some results are limits rather than exact numbers.

This experiment has as its system T1, Caupolican (Caup) homeodomain DNA-binding domain.
T1 sequence: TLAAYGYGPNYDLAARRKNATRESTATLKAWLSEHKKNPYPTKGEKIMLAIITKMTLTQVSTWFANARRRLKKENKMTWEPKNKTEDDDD
In words: PBM E-score (8-mer, recovered from the published 9-mer minima) (E-score (dimensionless, -0.5 to 0.5)); Drosophila protein; higher = stronger relative binding preference, active = 0.31 or more. How it is done: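 Protein binding microarray (PBM): in vitro transcribed/translated Caupolican (Caup) homeodomain DNA-binding domain (residues 214-303) applied at 100 nM to a universal 8-mer PBM array (Agilent AMADID 015681). The 8-mer enrichment score (E-score, range -0.5 to 0.5) was computed, and each 9-mer score is the minimum E-score of its two constituent 8-mers. The E-score is the same for a 9-mer and its reverse complement; 0.31 is the stated binding threshold.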
As to CTTCCGGA, the “PBM E-score” value is -0.173.
As to AATGACAT, the “PBM E-score” value was 0.298.
Turning to CCTAAAAC, the “PBM E-score” value is -0.07.
With AAACATAA, the “PBM E-score” value is 0.321 (active).
Consider CGAATTGC, for which the “PBM E-score” value was -0.0371.
Regarding AACCGATG, the “PBM E-score” value is 0.0188.
ATTAGTGC: the “PBM E-score” value was 0.105.
Regarding CTGTTAGA, the “PBM E-score” value was 0.105.
As to ATGTTAAT, the “PBM E-score” value was 0.352 (active).
The value for AGTACAAT was 0.292; that for TACGCTCA was -0.00447.
For the sequence AATGTTAA, the “PBM E-score” value is 0.291.
For AAACATGG, the “PBM E-score” value was 0.321 (active).
As for ATGATGGA, the “PBM E-score” value was 0.0619.
The value for ACTATCAG was 0.083; that for ACATTACA was ≥ 0.37 (active); that for ACTTACAG was 0.187.
With GACATACC, the “PBM E-score” value is 0.169.
On to ATGTAGCC, for which the “PBM E-score” value is 0.145.
Regarding TCACATGA, the “PBM E-score” value is 0.182.
The value for GATGTTCC was 0.281; that for ATGATGTA was ≥ 0.383 (active); that for AATCGAGC was 0.0234.
On to ACTTGTAG, for which the “PBM E-score” value was 0.297.
ACATGCGG: the “PBM E-score” value is 0.195.
The value for CAAGTAAG was 0.0621; that for CACGTGTA was 0.329 (active).
As for AGCACGTG, the “PBM E-score” value was 0.082.
For AACTTGTG, the “PBM E-score” value was 0.147.
As for CGCTTTAC, the figure is 0.0463.
As to GAACACAA, the “PBM E-score” value is 0.317 (active).
The value for AGGTTCAC was -0.0392; that for CCACAGCC was -0.141.
As for AGACATCA, the “PBM E-score” value is 0.197.
As for GGACATAC, the figure is 0.179; as for ACCCGGGC, -0.196.
For AAACAACA, the “PBM E-score” value was 0.363 (active).
Consider AACAACGT, for which the “PBM E-score” value is 0.252.
Consider CTACTCAA, for which the “PBM E-score” value was 0.116.
Take AGGTGTTG: the “PBM E-score” value was 0.125.
The value for GAAATAAA was 0.0685; that for CACATACA was 0.232; that for GTTGTAAA was 0.279.
Consider GGGAGTAA, for which the “PBM E-score” value is 0.0271.
AAACACGC: the “PBM E-score” value was 0.248.
Turning to TACACGTA, the “PBM E-score” value was 0.361 (active).
In the case of GCACCGCA, the “PBM E-score” value was -0.175.
For GACGTGGA, the “PBM E-score” value is -0.0891.
Turning to GCCTGGCC, the “PBM E-score” value was -0.292.
As for CCGCGGCA, the “PBM E-score” value was -0.192.
With CGTAAACG, the “PBM E-score” value was -0.0383.
CCATGATC: the “PBM E-score” value was 0.0355.
As for AGATATTG, the “PBM E-score” value is 0.0643.
Consider AGAGTAGG, for which the “PBM E-score” value is 0.00327.
Regarding ATGTTGAG, the “PBM E-score” value was 0.132.
For the sequence ACGTGTAA, the “PBM E-score” value was ≥ 0.394 (active).
For ATGTCAGA, the “PBM E-score” value was 0.336 (active).
For the sequence AACACGAC, the “PBM E-score” value is 0.321 (active).
On to CCGGACGG, for which the “PBM E-score” value is -0.297.
For CAAATAGG, the “PBM E-score” value was -0.00893.
For the sequence AGGTACAT, the “PBM E-score” value was 0.389 (active).
The value for ACCGCACA was -0.00685; that for ACAAAGGA was 0.131; that for AGGCCCTG was -0.09.
The value for CTGTTAAA was 0.108; that for AATCTTAG was -0.0734.
With ACCAAGTA, the “PBM E-score” value was 0.0922.
Turning to TGTATACA, the “PBM E-score” value was ≥ 0.356 (active).
As to GCATTACA, the “PBM E-score” value was 0.267.
As for ATGCGAAC, the figure is 0.0459; as for ACCAGGCT, -0.045; as for CATTCATA, 0.179.
As to CAGTACAC, the “PBM E-score” value was 0.288.
The value for ACACGATC was 0.254.
For the sequence AATAAATA, the “PBM E-score” value is 0.202.
The value for GACACGTA was 0.348 (active); that for CATGTCCC was 0.33 (active).
As to ATACTACA, the “PBM E-score” value was 0.364 (active).
Regarding ACACGTAA, the “PBM E-score” value is 0.309.
With ACTACAGC, the “PBM E-score” value was 0.149.
As for ACATGGTG, the figure is 0.366 (active); as for AGTAACAC, 0.24; as for GGACAAGA, 0.264.
Turning to CAACCCCA, the “PBM E-score” value was -0.102.
As for CGTAGGTC, the figure is -0.0431.
With ACGAACCT, the “PBM E-score” value is -0.0743.
As for ACCACGTG, the “PBM E-score” value was 0.0775.
The value for ATGGTACA was 0.32 (active); that for AAGTCAAA was 0.0275; that for GATAATCA was 0.0651.
ACCAGTTC: the “PBM E-score” value was -0.0567.
Take GCACGTCC: the “PBM E-score” value is -0.0893.
For AAATAACT, the “PBM E-score” value is 0.19.
Consider CGTCGACA, for which the “PBM E-score” value is 0.116.
Turning to TCTATCCA, the “PBM E-score” value is -0.0275.
As for ACACGGAG, the figure is 0.131; as for ATCTTCTG, -0.0212.
For CTCATGGA, the “PBM E-score” value was 0.0584.
For ACCCTGGG, the “PBM E-score” value was -0.105.
The value for AGGACCTG was -0.102; that for AAAACAAT was 0.177; that for ATTCATGC was 0.0406.
As for CCTGTCAG, the figure is 0.115.
For the sequence GCCCCTCA, the “PBM E-score” value is -0.223.
The value for GTATACAC was 0.249.
For CATGTTGA, the “PBM E-score” value was 0.38 (active).
For AGTTGGGC, the “PBM E-score” value is -0.15.
As to AATTCGTC, the “PBM E-score” value is 0.0479.
As for AATGTTAG, the figure is 0.253; as for CTTATACA, 0.11; as for ACAAACAG, 0.258.
Take CAAGTACA: the “PBM E-score” value is 0.342 (active).
With ACAAATCC, the “PBM E-score” value was 0.179.
As for CAACATGG, the figure is 0.295; as for ATTCGGAA, 0.0171.
As to GTGTTAGA, the “PBM E-score” value was 0.224.
As for ACAACAAC, the figure is 0.36 (active).
As to GACTCAAC, the “PBM E-score” value is 0.0307.
Take ATTATGTC: the “PBM E-score” value was 0.227.
Take CAAAGCGC: the “PBM E-score” value is -0.207.
